# PubChem BioAssay
# Values joined by “and” are separate entries in the source; they are usually repeats but may differ in a detail not shown here. Equal values may be shown once. Active and inactive are the calls of the source.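 The calls were made as follows, unless noted: active = inhibition at or above 50% relative to wild type and mutant plate controls; inactive = inhibition below 50%.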
# Legend:
# [1] = inhibitors of TNFa-induced NFkB p65 translocation, primary screen, imaging, HUVEC, MLSMR starter and 10KST1 sets (AID 438;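 active = inhibition above 20% together with a positive visual image hit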;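 also: compound added about 3h40 before a 20 min TNFalpha stimulation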;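 as to inhibition: signal is the nuclear over cytoplasmic p65 intensity ratio per well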); conditions: HUVEC TNFa-induced p65 nuclear translocation; cell count: measured here: nuclei count (cytotoxicity indicator), at 2.08 µM; inhibition: at 2 µM, stronger effect = higher value, 0% TNFa-plus-vehicle, 100% no-TNFa wells
# [2] = reduction of polyQ htt aggregates in cells – imaging, exon1htt(103Q)mCFP cells, high-content imaging, primary screen (AID 483;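 active = visual image review flags a hit and inhibition of aggregation exceeds 20%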;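 also: compound exposure lasted 3 days before fixation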;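 as to nuclei count: percent of the per-plate median nuclei count of sample wells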); conditions: exon1htt(103Q)mCFP cell line, aggregate imaging, at 2 µM; inhibition of aggregation: stronger effect = higher value; nuclei count: measured here: cell count, toxicity
# [3] = endothelial E-selectin expression blockers – imaging, HUVEC, immunofluorescence, MLSMR starter and 10KST1 sets, primary screen (AID 487;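 active = visually confirmed hit in the image check and inhibition above 20%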;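 as to inhibition: signal is fraction of cell area covered by stained E-selectin grains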;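 as to nuclei count: 100% = median nuclei count of all wells on the same plate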); conditions: HUVEC TNFalpha-induced E-selectin immunofluorescence imaging, at 2 µM; inhibition: stronger effect = higher value; nuclei count: measured here: cell number, toxicity
# [4] = Primary imaging screen for DUSP6 inhibitors that restore phospho-Erk in transfected HeLa cells, chemical complementation (AID 609;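 active = compounds giving at least 50% inhibition in the cell-based MKP-3 phosphatase rescue imaging test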;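 as to inhibition: phospho-Erk level distribution per well compared with pooled transfected vehicle control wells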); conditions: HeLa MKP-3 transfected, phospho-Erk imaging KS statistic, at 10 µM, cells stimulated with TPA for 15 min
# [5] = biological target: Dual specificity protein phosphatase 6 (Homo sapiens) (UniProt Q16828); assay: as above; conditions: HeLa MKP-3 transfected, phospho-Erk imaging KS statistic; at 10 µM; stronger effect = higher value; cells stimulated with TPA for 15 min
# [6] = biological target: Voltage-gated potassium channel subunit beta-2 (Rattus norvegicus) (UniProt P62483); assay: inhibitors of rat Kvbeta2 reductase activity – biochemical, NADPH fluorescence, primary screen (AID 622;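 active = fluorescence slope higher than the sample average by over 3 SD, cut at about -0.22 in these data, passing the limit was not always enough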;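 also: slope of raw intensity against log time taken from 70 to 1610 s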); conditions: recombinant KvBeta, 4-cyanobenzaldehyde reduction, at 10 µM, stronger effect = higher value
# [7] = biological target: Voltage-gated potassium channel subunit beta-2 (Rattus norvegicus) (UniProt P62483); assay: enhancers of rat Kvbeta2 NADPH turnover – biochemical, NADPH fluorescence, primary screen (AID 623;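 active = NADPH fluorescence slope more negative than the mean of all samples by about 3 SD, 99.7% confidence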;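 also: fluorescence intensity change per second fitted from 20 to 320 s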); conditions: Recombinant KvBeta, NADPH fluorescence decrease slope, 10 min; at 10 µM; stronger effect = lower value
# [8] = biological target: Alpha-2C adrenergic receptor (Homo sapiens) (UniProt P18825); assay: compounds altering alpha2C-coupled GIRK flux – cell-based, HEK293 alpha2C/GIRK1/2, thallium flux, primary screen (AID 624;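 active = fluorescence slope after compound addition differing from the mean of all screened samples at 99.7% confidence, in either direction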;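 also: slope of fluorescence ratio to pre-addition baseline per second over 15 to 24 s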); conditions: thallium flux BTC fluorescence, at 10 µM, actives lie on both sides
# [9] = biological target: Muscarinic acetylcholine receptor M4 (Homo sapiens) (UniProt P08173); assay: M4-linked GIRK flux change, two-sided – cell-based, HEK293 M4/GIRK, thallium flux, BTC-AM, M4 allosteric agonist project, primary screen (AID 625;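 active = fluorescence slope after compound addition differing from the mean of all tested samples at 99.7% confidence, mostly higher but some lower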;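 also: thallium influx through GIRK channels coupled to M4 in HEK293 cells with BTC-AM dye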); conditions: at 10 µM, actives lie on both sides
# [10] = inhibitors of larval lipid processing in zebrafish, primary screen, whole organism, PED6 fluorescence, gall bladder and intestine (AID 686;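 active = a full or partial loss of lipid-probe fluorescence in the fish gall bladder, intestine or both, judged by eye; inactive = no fluorescence loss, or compound toxic to the fish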;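 also: larvae 5 to 7 days old with five fish per well; signal comes from phospholipase A2 cleavage of quenched PED6 carried via bile; overnight exposure to compound and PED6 before scoring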); conditions: Zebrafish larvae PED6 lipid processing, fluorescence scoring; screened at 20 µM (by protocol)
# [11] = loss of swimming-algae plug formation – whole organism, Chlamydomonas reinhardtii, WT vs cilia-less mutant, absorbance, 96-well, primary screen (AID 463189); conditions: Chlamydomonas reinhardtii gravitaxis, OD600 absorbance, 2 days; at 10 µM; stronger effect = higher value;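 also: 0% = wild type cc124 cells in DMSO and 100% = ciliumless bld1 mutant cells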
# [12] = blockers of RIG-like receptor reporter activation – cell-based, Sendai virus stimulus, luciferase, 10K MLSCN set, TLR/RLR signaling modifier project, primary screen (AID 602276;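 active = inhibition at or above 50% at 10 µM; inactive = inhibition below 50%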;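 also: firefly luciferase from ISG56 promoter only with Renilla not read in this screen; 0% = Sendai virus plus DMSO and 100% = medium plus DMSO without virus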); conditions: HEK293 RL24 IRF3 luciferase reporter, at 10 µM, stronger effect = higher value
# [13] = TLR3 IRF3 reporter activation blockers – cell-based, poly I:C stimulus, luciferase, 10K MLSCN set, primary screen (AID 602277;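 active = inhibition of the reporter signal at or above 50%; inactive = inhibition below 50%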); conditions: HEK293-TLR3 RL24 IRF3 luciferase reporter, at 10 µM, stronger effect = higher value
# [14] = measured here: cell density z-score
# [15] = measured here: nuclear c-Myc green intensity z-score
# [16] = measured here: nuclear pErk red intensity z-score, stronger effect = higher value
# Sequence of Alpha-2C adrenergic receptor (Homo sapiens) (P18825 whole entry, looked up): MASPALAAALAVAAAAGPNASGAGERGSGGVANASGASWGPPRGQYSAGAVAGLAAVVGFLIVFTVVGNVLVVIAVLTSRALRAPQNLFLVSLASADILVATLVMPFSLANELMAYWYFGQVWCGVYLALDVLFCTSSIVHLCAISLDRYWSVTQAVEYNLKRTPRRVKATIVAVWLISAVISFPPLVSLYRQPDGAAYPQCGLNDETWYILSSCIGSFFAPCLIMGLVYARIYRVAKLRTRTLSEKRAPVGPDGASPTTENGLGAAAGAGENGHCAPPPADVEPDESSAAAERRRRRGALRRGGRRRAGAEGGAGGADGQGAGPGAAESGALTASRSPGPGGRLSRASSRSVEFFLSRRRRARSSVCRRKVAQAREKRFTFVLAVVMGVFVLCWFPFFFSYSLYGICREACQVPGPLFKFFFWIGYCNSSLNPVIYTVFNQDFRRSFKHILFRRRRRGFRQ
# Sequence of Muscarinic acetylcholine receptor M4 (Homo sapiens) (P08173 whole entry, looked up): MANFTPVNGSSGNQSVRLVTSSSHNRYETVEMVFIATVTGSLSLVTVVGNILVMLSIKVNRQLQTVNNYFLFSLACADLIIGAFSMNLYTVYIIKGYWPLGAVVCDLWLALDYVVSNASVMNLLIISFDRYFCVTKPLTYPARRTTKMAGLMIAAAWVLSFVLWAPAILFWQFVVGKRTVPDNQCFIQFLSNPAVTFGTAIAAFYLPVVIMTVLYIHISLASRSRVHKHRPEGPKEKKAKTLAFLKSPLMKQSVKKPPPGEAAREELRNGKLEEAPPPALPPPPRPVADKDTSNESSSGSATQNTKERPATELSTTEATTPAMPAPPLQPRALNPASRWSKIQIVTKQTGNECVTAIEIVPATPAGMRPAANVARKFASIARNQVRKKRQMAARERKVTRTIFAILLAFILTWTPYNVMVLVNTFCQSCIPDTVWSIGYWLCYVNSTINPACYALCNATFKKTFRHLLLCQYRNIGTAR
# Sequence of Dual specificity protein phosphatase 6 (Homo sapiens) (Q16828 whole entry, looked up): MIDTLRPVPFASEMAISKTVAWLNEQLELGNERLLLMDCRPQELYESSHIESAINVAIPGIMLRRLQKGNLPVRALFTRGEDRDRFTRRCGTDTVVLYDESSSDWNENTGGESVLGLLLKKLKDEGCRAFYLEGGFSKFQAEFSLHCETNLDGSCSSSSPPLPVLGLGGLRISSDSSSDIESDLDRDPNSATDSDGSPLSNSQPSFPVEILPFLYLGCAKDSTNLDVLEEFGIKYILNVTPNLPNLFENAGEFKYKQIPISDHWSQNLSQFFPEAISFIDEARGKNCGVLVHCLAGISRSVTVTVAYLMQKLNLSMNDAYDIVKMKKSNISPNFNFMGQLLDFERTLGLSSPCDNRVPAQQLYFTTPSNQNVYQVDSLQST
# Sequence of Voltage-gated potassium channel subunit beta-2 (Rattus norvegicus) (P62483 whole entry, looked up): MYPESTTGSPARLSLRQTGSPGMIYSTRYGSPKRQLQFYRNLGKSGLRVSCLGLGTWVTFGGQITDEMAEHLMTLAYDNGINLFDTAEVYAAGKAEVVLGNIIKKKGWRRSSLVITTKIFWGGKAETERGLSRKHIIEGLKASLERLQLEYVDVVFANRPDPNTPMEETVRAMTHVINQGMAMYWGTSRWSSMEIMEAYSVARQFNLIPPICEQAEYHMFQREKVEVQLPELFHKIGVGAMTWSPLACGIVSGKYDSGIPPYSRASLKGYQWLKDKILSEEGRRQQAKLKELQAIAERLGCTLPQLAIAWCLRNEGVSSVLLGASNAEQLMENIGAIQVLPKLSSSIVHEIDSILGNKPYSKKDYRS
Compound,cell count [1],inhibition [1],inhibition of aggregation [2],nuclei count [2],inhibition [3],nuclei count [3],"z-score [4, 14]","z-score [4, 15]","z-score [4, 16]",inhibition [5],fluorescence slope [6],NADPH fluorescence slope [7],slope [8],fluorescence slope [9],outcome [10],inhibition [11],inhibition [12],inhibition [13]
CC1(C)Cc2c(c(-c3ccccc3)nc(N3CCCC3)c2C(N)=O)CO1,496,-6% (inactive),15.7% (inactive),102%,-130% (inactive),142%,-1.1,1.34,-0.38,-6.59% (inactive),-0.473 (inactive),-0.000128 (inactive),0.0059 (inactive),0.00451 (inactive),inactive; toxic,-0.193% (inactive),16.5% (inactive),21.4% (inactive)
C=C(C)C1Cc2c(C)nn(-c3nc(C)cc(C)n3)c2C1 (configuration not stated),462,-2.7% (inactive),5% (inactive),84.7%,-50.5% (inactive),121%,0.411,1.2,0.938,1.98% (inactive),-0.396 (inactive),-3.5e-05 (inactive),0.00521 (inactive),0.00615 (inactive),inactive,51.6% (active),11.3% (inactive),16.4% (inactive)
COCCNc1oc(-c2ccc(C)cc2)nc1C#N,405,1.6% (inactive),12.5% (inactive),88.9%,-23.4% (inactive),129%,-0.898,0.297,1.87,18.2% (inactive),-0.461 (inactive),-5.9e-05 (inactive),0.00692 (inactive),0.00552 (inactive),inactive,4.66% (inactive),-24.8% (inactive),-85.8% (inactive)
O=C(O)CC1Sc2nc3ccccc3n2C1=O (configuration not stated),532,-9% (inactive),-11.5% (inactive),89%,-22.4% (inactive),116%,-0.312,-0.637,-0.43,15.9% (inactive),-0.49 (inactive),-1.3e-05 (inactive),0.00572 (inactive),0.00487 (inactive),inactive,27.7% (inactive),13.8% (inactive),12.9% (inactive)
N#Cc1c(N2CCOCC2)nc(N2CCCCC2)c2c1CCN(C1CCCCC1)C2,486,-5.3% (inactive),6.4% (inactive),102%,-130% (inactive),119%,-0.146,1.29,0.496,-13.3% (inactive),-0.442 (inactive),-0.000108 (inactive),0.00466 (inactive),0.00444 (inactive),inactive,2.06% (inactive),-1.64% (inactive),99% (active)
CC(=O)C1=C(NC(=O)c2ccccc2F)C[C@@H]2[C@H]1C2(C)C,511,0.8% (inactive),-2.1% (inactive),99.3%,-94.2% (inactive),126%,0.289,-1.02,0.959,11.9% (inactive),-0.395 (inactive),-7.2e-05 (inactive),0.00586 (inactive),0.00577 (inactive),inactive,13.1% (inactive),-7.48% (inactive),-10.2% (inactive)
Cc1nnc(SCC(=O)N2CCC(C(N)=O)CC2)s1,423,-2.2% (inactive),-4.3% (inactive),87.6%,-80.5% (inactive),137%,-1.3,-0.207,-0.854,-3.95% (inactive),-0.418 (inactive),-3.7e-05 (inactive),0.00689 (inactive),0.00524 (inactive),inactive,29.5% (inactive),7.88% (inactive),7.15% (inactive)
Cc1cc(C)c(C#N)c(SCc2[nH]nc3c2C(c2ccccc2)C(C#N)=C(N)O3)n1 (configuration not stated),633,-7.7% (inactive),5.8% (inactive),104%,-6.9% (inactive),114%,0.152,-0.343,0.203,-7.28% (inactive),-0.571 (inactive),2.5e-06 (inactive),0.00484 (inactive),–,inactive,31.6% (inactive),12.1% (inactive),20.3% (inactive)
O=C(CCNNC(=O)c1ccncc1)NCc1ccccc1,595,2.2% (inactive),-4.6% (inactive),104%,-81.8% (inactive),117%,-1.05,-0.737,0.12,8% (inactive),-0.485 (inactive),-7.6e-05 (inactive),0.00448 (inactive),–,inactive,4.6% (inactive) and 1.15% (inactive),-7.31% (inactive),21.4% (inactive)
CCCNC(=O)NS(=O)(=O)c1ccc(Cl)cc1,639,-5.9% (inactive),14.1% (inactive),84.6%,-56.7% (inactive),120%,-0.235,0.988,1.2,-0.493% (inactive),-0.477 (inactive),-1.5e-05 (inactive),0.00564 (inactive),–,inactive,-16% (inactive) and -6.85% (inactive),-0.0514% (inactive),14.7% (inactive)
